# Screens deposited in PubChem by National Center for Advancing Translational Sciences (NCATS).
# In the library only some 2.3% were active in any assay of this set; here they are far more common.
# Lassa entry inh – inhibitors of Lassa virus binding or cell entry; Lassa virus pseudotype entry inhibition, cell reporter; Potency, µM (titrated, usually from 37.9 µM), for the others: at the top dose activity change, negative = inhibition, most hits filed as inhibitors; hit rate 1.2% among 300,000; calls by dose curve; tested in HEK293 cells; note: nearly all actives have a fitted effect of over 50% in size
# AmpC detergent – inhibitors of E. coli AmpC beta-lactamase with detergent | AmpC hydrolysis of nitrocefin, absorbance 480 nm, 0.01% Triton | Potency, µM (titrated, usually from 114 µM), for the others: at the top dose activity change, negative = inhibition, hits mostly inhibitors | hit rate 0.041% among 370,000 | P00811;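 note: 0% = no-compound wells and -100% = no-enzyme wells; nearly all actives have a fitted effect of over 25% in size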
# Target sequence (P00811 whole entry, looked up): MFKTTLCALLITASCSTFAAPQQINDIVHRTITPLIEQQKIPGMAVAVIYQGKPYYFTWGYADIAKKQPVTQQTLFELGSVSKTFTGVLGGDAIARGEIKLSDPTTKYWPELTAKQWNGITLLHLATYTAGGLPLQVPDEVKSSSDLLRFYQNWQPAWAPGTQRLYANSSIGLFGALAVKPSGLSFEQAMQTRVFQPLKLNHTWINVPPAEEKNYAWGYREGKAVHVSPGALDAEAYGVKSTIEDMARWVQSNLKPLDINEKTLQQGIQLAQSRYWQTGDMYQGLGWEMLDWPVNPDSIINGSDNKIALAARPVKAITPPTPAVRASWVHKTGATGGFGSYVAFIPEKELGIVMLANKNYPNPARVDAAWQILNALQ
#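 20 mM phosphate pH 7.0 + 0.01% (detergent screen) or 0.0001% Triton X-100; 5.3 nM AmpC reagent; cpd preinc 15 min RT; nitrocefin (800 uM stock) to start; A480 q20 s × 4 min; Activity was normalised to no-enzyme and no-compound control wells.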
# Marburg entry inh – blocks Marburg virus binding to or entry into cells; Marburg virus pseudotyped entry inhibition, cell reporter; Potency, µM (titrated, usually from 37.8 µM), for the others: at the top dose activity change, negative = inhibition, hits mostly inhibitors; hit rate 1.8% among 300,000; AID 540276; calls by dose curve; tested in HEK293 cells
# AMA1-RON2 inh – AMA1-RON2 (P. falciparum) interaction inhibition. hit rate 0.2% among 360,000. Potency, µM (highest dose often 58.2 µM), for the others: top-dose activity change, negative = inhibition, most hits filed as inhibitors. AID 720542. AlphaScreen AMA1-biotinylated RON2 peptide binding;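 note: 0% = vehicle wells and -100% = peptide control; nearly all actives have a fitted effect of over 45% in size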
#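 AMA1 (3D7) with his tag at 25 nM final met compounds first, then biotinylated RON2 peptide at 25 nM; detection used donor plus acceptor beads, 10 µg/mL apiece, read by AlphaScreen after 30 min at room temperature.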
# AmpC inh no detg – AmpC beta-lactamase inhibition without detergent; Potency, µM (highest dose often 57.1 µM), without a hit: at the highest dose activity change, negative = inhibition, hits mostly inhibitors; P00811; AmpC nitrocefin hydrolysis, absorbance 480 nm, 0.0001% Triton; hit rate 0.52% among 330,000;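 note: plate controls were no compound for no effect and no enzyme for full effect; nearly all actives have a fitted effect of over 20% in size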
#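 20 mM phosphate pH 7.0 + 0.01% (detergent screen) or 0.0001% Triton X-100; 5.3 nM AmpC reagent; cpd preinc 15 min RT; nitrocefin (800 uM stock) to start; A480 q20 s × 4 min; Activity was normalised to no-enzyme and no-compound control wells.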
# * hit, by the source's call; ? = inconclusive; . = no result given; [ ] = remark or other dose. Unless noted, calls come from the whole dose curve; as a rule, active = well fitted curve in the direction sought with a large enough effect; inconclusive = small, poorly fitted or top-dose-only effect, or another doubt; inactive = no such curve, though single readings can be large; an effect the other way counts as inactive or inconclusive. Unless noted, % is set by controls: 0 for no effect and ±100 for the full control effect; potency is the fitted concentration of half-maximal effect.
SMILES,Lassa entry inh,AmpC detergent,Marburg entry inh,AMA1-RON2 inh,AmpC inh no detg
CSc1ccc(/C=N/NC(=O)c2sccc2C)cc1,?,-11%,10µM*,34%,-43%
CCN(CC)S(=O)(=O)c1cc(NC(=O)C(C)N2CC=C(c3ccccc3)CC2)ccc1C (stereo not given),16µM*,?,?,5%[2.32 µM],-6%
CCOC(=O)c1ccc(NS(=O)(=O)c2ccc(Br)s2)cc1,1%[46.1 µM],0%,14%[46.1 µM],.,.
CC(C)OC(=O)[C@H](C)NC(=O)N1CCc2nc(-c3ccccc3)c3c(c2C1)CO[C@@H](C)C3,.,.,-2%[14.2 µM],.,.
Cc1ccc(C)c(N2CCN(C(=O)CCc3c(C)nn(-c4ccc(N5CCCC5)nn4)c3C)CC2)c1,?,-4%,.,.,.
Cn1c(N)c(C(=O)COC(=O)c2cc(S(=O)(=O)N3CCOCC3)ccc2F)c(=O)n(C)c1=O,-29%,.,7.1µM*,10%,2%
Cc1nc2nc(-c3ccc(F)cc3)cn2nc1C,.,8%,.,6%,-10%
CC(Sc1ccc(S(=O)(=O)N2CCOCC2)cn1)c1ccccc1Cl (stereo not given),8.9µM*,.,?,-2%,28%
Cc1ccc(S(=O)(=O)c2ccc([N+](=O)[O-])cn2)cc1,?,-11%,4µM*,-1%,-18%
CCOC(=O)CNC(=O)CSc1ncnc2c1cnn2-c1ccc(OC)cc1,?,?,11µM*,6%,-7%
CC(=O)N(Cc1cccnc1)c1nc2c(C)cc(C)cc2s1,1%[46.1 µM],0%,.,.,.
COC(=O)c1sccc1S(=O)(=O)Nc1ccc(N2CCCCC2)cc1,-27%,3%,-4%[46.1 µM],14µM*,-11%
CCN(CC)C(=O)CSc1nc(-c2cccs2)cc(-c2cccs2)c1C#N,18µM*,-2%,?,-4%,-23%
Cc1cccc(NC(=O)c2sc3nc(-c4cc5ccc(O)cc5oc4=O)[nH]c(=O)c3c2C)c1,?,13%,.,.,.
Cc1oc(-c2ccc(C(=O)N(C)Cc3ccccc3)cc2)nc1CN1CCc2ccccc21,-4%[46.1 µM],1%,.,.,.
Cc1cc(S(=O)(=O)ON2C(=O)c3ccccc3C2=O)ccc1F,.,45µM*,.,7%,-25%
CC(CNC(=O)CN1C(=O)COc2ccc(S(=O)(=O)N3CCCCCC3)cc21)c1ccccc1 (stereo not given),-5%[46.1 µM],1%,.,.,.
O=c1[nH][nH]c2c(N=Cc3ccccc3O)ccc(F)c12,?,?,?,11µM*,-45%
C/C(=N/NC(=O)c1ccc(C(C)(C)C)cc1)c1ccccn1,?,.,?,21%,.
CCN(CC)C(=O)c1sc2c(c1C)c(=O)n(-c1ccc(Cl)c(Cl)c1)c(=O)n2Cc1cc(=O)n2ccccc2n1,?,5%,.,.,.
O=C(NC1C=CS(=O)(=O)C1)c1sc2ccccc2c1Cl (stereo not given),?,-12%,21µM*,0%,-23%
O=C(CN1CCN(C(c2ccccc2)c2ccccc2)CC1)N1N=CCC1c1ccccc1 (stereo not given),?,-13%,8.9µM*,-13%,63%
CC1=C(C(=O)O)N2C(=O)C(NC(=O)c3ccccc3Cl)C2SC1 (stereo not given),2%[46.1 µM],71µM*,15%[46.1 µM],9%,-31%
COc1ccc2nc(NC(=O)C3CCCN(S(=O)(=O)c4cccs4)C3)sc2c1 (stereo not given),?,-6%,?,-16%,-46%
S=C(NN=Cc1ccccn1)N(Cc1ccccn1)Cc1ccccn1,?,.,1.3µM*,-21%,.
SMILES,Lassa entry inh,AmpC detergent,Marburg entry inh,AMA1-RON2 inh,AmpC inh no detg
Cc1ccc2nc(-c3cccs3)c(Nc3c(C)cccc3C)n2c1,-2%[46.1 µM],16%,7.1µM*,.,.
CN(Cc1ccccc1)c1nc2c(c(=O)[nH]c(=O)n2C)n1Cc1ccccc1,-24%,?,-6%,-1%,99%
CN(C)c1ccc(C=C2C=Cc3ccccc32)cc1,6.3µM*,.,-25%,?,.
CN1CCN(CCOC2c3ccccc3CSc3ccc(Cl)cc32)CC1 (stereo not given),21µM*,-6%,?,-25%,164%
CCCCN(CC)CCNC(=O)c1cc2c(=O)n(CC)c3ccccc3c2s1,?,-3%,?,0%,-3%
Cc1ccccc1NC1=C/C(=N\S(=O)(=O)c2cccs2)c2ccccc2C1=O,?,-9%,3.7µM*,8.9µM*,-39%
C/C(=N\NC(=O)C1CCCN(S(=O)(=O)c2ccccc2)C1)c1ccccn1 (stereo not given),?,1%,?,-11%,3.2µM*
O=[N+]([O-])/C=C/c1ccc2c(c1)OCO2,3.3µM*,.,?,.,.
CCOC(=O)CN1C(=O)NC(CCc2ccccc2)C(C(=O)OC)=C1C (stereo not given),?,.,-23%[14.2 µM],.,.
O=C(c1ccc2c(c1)N(Cc1ccccc1)C(=O)c1ccccc1S2(=O)=O)N1CCN(c2ccccn2)CC1,?,11%,3.5µM*,.,.
CCc1ccc(-c2cn3c(n2)sc2cc(C(=O)NCCC4=CCCCC4)ccc23)cc1,14%[46.1 µM],20%,.,.,.
N#CC1=C(N)Oc2cc(N)ccc2C1c1ccc(F)cc1 (stereo not given),-27%,-11%,?,-5%,-34%
c1ccc(CSc2nc3ncccc3[nH]2)cc1,2%[46.1 µM],-1%,.,.,.
CC(C(=O)NC1CCCCCC1)N(c1ccccc1)S(C)(=O)=O (stereo not given),-2%,?,8.2µM*,-11%,-9%
Cn1c(=O)[nH]c(=O)c2c1nc(CN1CCN(c3cccc(Cl)c3)CC1)n2Cc1ccccc1Cl,.,?,.,-1%,45µM*
Cc1ccccc1CN1CCC(Oc2ccc(C(=O)N3CCCC3)cc2)CC1,-7%[46.1 µM],-8%,-24%[46.1 µM],2%,7%
CN(C)c1ccc(N=Nc2ccccc2C(=O)OCC(=O)NCC2CCCCC2)cc1,-12%,?,?,11µM*,-6%
Cc1noc(C)c1COC(=O)c1cccc(S(=O)(=O)N2CCCCCC2)c1,?,-16%,8.9µM*,0%,33%
Cc1ccccc1N1CC(c2nc3ccccc3n2Cc2ccc(Br)cc2)CC1=O (stereo not given),?,19%,4%[46.1 µM],.,.
N=c1c2c(-c3ccccc3)c(-c3ccccc3)n(Cc3ccco3)c2ncn1CCN1CCOCC1,?,?,10µM*,-18%,180%
Cc1ccc(OCc2nc(-c3ccc(C(=O)N4CCN(c5ccccc5F)CC4)cc3)oc2C)cc1,22%[46.1 µM],-1%,.,.,.
COc1ccc(OC)c(NC2=C(Cl)C(=O)N(Cc3ccccc3)C2=O)c1,-1%,-5%,?,13µM*,-42%
CN1CCN(c2ccc(-c3cccc(NC(=O)COc4ccc(Cl)cc4Cl)c3)nn2)CC1,4.5µM*,-6%,?,-3%,23%
Cc1cc(NC(c2nnc(-c3ccccc3)o2)c2ccccc2F)ccc1Br (stereo not given),?,23%,?,.,.
CCCN1C(=O)c2ccccc2NC1c1ccc(OC)cc1O (stereo not given),1.6µM*,-7%,?,7%,-43%
Cc1cc(C)c(S(=O)(=O)NCCc2ccccc2)c(C)c1,?,-6%,?,17%,-19%
